PubChem BioAssay (EPA / NIEHS)
Several values for one entry are separate records, joined by “and”; a condition that tells them apart may be missing. Equal values may be shown once. Activity calls are given as the source filed them. How the source made its calls: active means hit-call score of the fitted dose curve at least 0.9, where 1 is the maximum; inactive means score below 0.9.

read-out: Interleukin-1 alpha (IL1a), IL1A (gene 3552); test: BSK_LPS_IL1a: BioMAP Diversity Plus: LPS Assay for Interleukin-1 alpha (IL1a) Biomarker Activity (AID 2283080); settings: primary human HUVEC with PBMC; actives raise or lower the signal
Procedure, shortened: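 Readout is IL-1a level by ELISA, 24 h post-dose, fitted as gain or loss relative to DMSO. System: LPS-activated human primary co-culture of vascular endothelium and peripheral blood mononuclear cells, with parallel SRB total-protein cytotoxicity.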

Row | Compound | outcome | AC50
1 | NS(=O)(=O)C(F)(F)C(F)(F)C(F)(F)C(F)(F)C(F)(F)C(F)(F)F | inactive | 
2 | CC(C)CCCC(C)CCO (stereo not given) | inactive | 
3 | CCN(CC)c1ccc(C=O)cc1 | inactive | 
4 | O=C=Nc1cccc2c(N=C=O)cccc12 | inactive | 
5 | OCCCCC(F)(F)C(F)(F)C(F)(F)C(F)(F)F | inactive | 
6 | O=C(O)CCC(F)(F)C(F)(F)C(F)(F)C(F)(F)C(F)(F)C(F)(F)C(F)(F)F | inactive | 
7 | CCN(CC)c1ccc(N=Nc2ccccc2)cc1 |  | 34.4 µM (active)
8 | O=C(Cl)C(F)(F)C(F)(F)C(F)(F)C(F)(F)C(F)(F)C(F)(F)F | inactive | 
9 | Cc1cnccn1 | inactive | 
10 | NC(O)(C(F)(F)F)C(F)(F)F | inactive | 
11 | O=C(O)C(F)(F)OC(F)(F)C(F)(F)OC(F)(F)C(F)(F)OC(F)(F)F | inactive | 
12 | O=C(O)C(F)(F)C(F)(F)C(F)(F)C(F)(F)C(F)(F)C(F)(F)C(F)F | inactive | 
13 | Cc1ccc(S(=O)(=O)C(I)I)cc1 |  | 1.92 µM (active)
14 | OCCCC(F)(F)C(F)(F)C(F)(F)C(F)(F)C(F)(F)C(F)(F)C(F)(F)C(F)(F)F |  | 30 µM (active) and 6.25 µM (active)
15 | O=C(O)CCC(F)(F)C(F)(F)C(F)(F)F | inactive | 
